Source: PubChem BioAssay AID1030 (National Center for Advancing Translational Sciences (NCATS), 2008)
The whole screen tested about 220,000 compounds, of which about 16,000 (7.3%) were called active. Another 25% or so got no clear call; they are omitted. Calls follow the shape of the dose curve; as a rule, active = well fitted inhibition curve with a large enough effect (not every such curve was filed as active); inconclusive = small, poorly fitted or top-dose-only effect, or another doubt; inactive = no such curve, though single readings can be large or run the other way. Shown is part of a subset that was picked to be rich in actives.

Target: Aldehyde dehydrogenase 1A1 (Homo sapiens) (UniProt P00352)
Assay: qHTS Assay for Inhibitors of Aldehyde Dehydrogenase 1 (ALDH1A1);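 as to activity, negative = inhibition: plate controls were no enzyme wells and a reference inhibitor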
Settings: Purified ALDH1A1, NADH fluorescence, propionaldehyde substrate; series mostly up to 75.3 µM; activity, negative = inhibition: at the top concentration
Potency is read from the fitted curve at half-maximal effect.

Sequence of Aldehyde dehydrogenase 1A1 (Homo sapiens) (P00352 whole entry, looked up): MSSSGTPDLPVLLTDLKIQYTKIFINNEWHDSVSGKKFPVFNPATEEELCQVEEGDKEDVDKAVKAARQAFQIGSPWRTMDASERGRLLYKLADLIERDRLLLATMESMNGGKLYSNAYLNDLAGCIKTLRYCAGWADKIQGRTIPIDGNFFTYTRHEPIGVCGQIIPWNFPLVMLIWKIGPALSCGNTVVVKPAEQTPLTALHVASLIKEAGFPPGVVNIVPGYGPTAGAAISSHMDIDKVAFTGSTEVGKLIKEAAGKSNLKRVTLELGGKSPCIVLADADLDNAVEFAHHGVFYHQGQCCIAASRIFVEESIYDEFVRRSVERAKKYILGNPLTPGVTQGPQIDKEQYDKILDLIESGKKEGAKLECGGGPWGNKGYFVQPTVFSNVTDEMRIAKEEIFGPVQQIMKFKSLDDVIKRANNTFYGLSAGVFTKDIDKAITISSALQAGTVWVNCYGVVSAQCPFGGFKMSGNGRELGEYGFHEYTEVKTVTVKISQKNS

Row | SMILES | activity, negative = inhibition | Potency
1 | Cc1ccc(OCC(=O)NNC(=S)NCc2ccccc2)cc1 | -1.88% (inactive) | –
2 | O=C1CCC(CCC(=O)N2CCCC(C(=O)c3ccc(Cl)cc3)C2)=NN1 (configuration not stated) | 17.7% (inactive) | –
3 | Cc1nn(Cc2ccc(F)cc2)c(C)c1NC(=O)c1cccnc1Cl | 10.5% (inactive) | –
4 | CN1CCN(CC#CCC2(O)c3ccccc3-c3ccccc32)CC1 | -5.97% (inactive) | –
5 | CN1C(=O)CC(N2CCN(c3ccccn3)CC2)C1=O (configuration not stated) | -14.7% (inactive) | –
6 | CCOC(=O)c1sc(NC(=O)CSc2nnc(-c3ccco3)o2)c(C(=O)OCC)c1C | -8.17% (inactive) | –
7 | Cc1ccc(Nc2nc(CSc3nnnn3-c3ccccc3)cc(=O)[nH]2)cc1 | – | 22.4 µM (active)
8 | Cn1c(=O)n(Cc2ccco2)c(=N)c2c3c(sc21)CCCC3 | -0.0363% (inactive) | –
9 | CN(c1ccccc1)S(=O)(=O)c1ccc(Cl)c(C(=O)OCC(N)=O)c1 | -15.1% (inactive) | –
10 | COC(=O)C1=C(C)NC2=C(C(=O)c3ccccc32)C1c1ccc(-c2ccc(C(=O)O)cc2)o1 (configuration not stated) | – | 3.16 µM (active)
11 | COC(=O)CN(C(=S)Nc1ccc(Cl)cc1)C1CC(=O)N(c2ccc(OC)cc2)C1=O (configuration not stated) | 14.5% (inactive) | –
12 | Cc1cccc(NC(=O)c2nnn(-c3cccc(C(F)(F)F)c3)c2N)c1 | 1.01% (inactive) | –
13 | CC(=O)Cc1nsc(NC(=O)c2ccc(Cl)cc2Cl)n1 | 1.32% (inactive) | –
14 | Cc1ccc(SCC(=O)Nc2ccc3c(c2)OCCO3)cc1 | -11.8% (inactive) | –
15 | CC(C)(C)n1nc2c(c1NC(=O)c1cc3ccccc3o1)CSC2 | 9.75% (inactive) | –
16 | CC(C)(C)C1CCC(=NNC(=O)c2ccc(Br)o2)CC1 (configuration not stated) | -0.649% (inactive) | –
17 | COc1ccc(C2=NN(c3ccccc3)C(c3cccs3)C2)cc1 (configuration not stated) | 14.6% (inactive) | –
18 | CCOC(=O)c1ccc(N2C(=O)CC(N(C)Cc3ccccc3)C2=O)cc1 (configuration not stated) | – | 11.2 µM (active)
19 | COC(=O)C1=C(C(=O)OC)[C@@H]2N(Cc3ccccc3)c3ccccc3[C@@]23C[C@@H](C(=O)OC)N(S(=O)(=O)c2ccc(C(F)(F)F)cc2)C3=N1 | 3.2% [at 13.5 µM] (inactive) | –

Row | SMILES | activity, negative = inhibition | Potency
20 | CCCn1c(SCC(=O)c2ccc3c(c2)OCCO3)nnc1C(C)C | – | 20 µM (active)
21 | CCOc1ccc(N(CC(=O)OC)S(=O)(=O)c2c(C)noc2C)cc1 | 2.28% (inactive) | –
22 | CC(Sc1nncn1C)C(=O)Nc1cc(C(F)(F)F)ccc1N1CCOCC1 (configuration not stated) | 8.74% (inactive) | –
23 | OC[C@H]1O[C@@H](n2cnc3c(NC4CCCC4)ncnc32)[C@H](O)[C@H]1O | -8.77% (inactive) | –
24 | Fc1ccc(Nc2nnns2)cc1 | – | 2 µM (active)
25 | COc1ccc(-n2nc3c(c2NC(=O)c2ccc(N4C(=O)CCC4=O)cc2)CSC3)cc1 | -1.08% (inactive) | –
26 | O=C(Nc1ccc2cn[nH]c2c1)c1ccc(S(=O)(=O)N2CCOCC2)cc1 | -7.41% (inactive) | –
27 | CC(OC(=O)c1ccccc1OCc1ccc(Cl)cc1)C(N)=O (configuration not stated) | 2.06% (inactive) | –
28 | CCS(=O)(=O)c1ccc2oc(SCC(=O)N3c4ccccc4CC3C)nc2c1 (configuration not stated) | – | 28.2 µM (active)
29 | CCc1nnc(NC(=O)Cc2cccs2)s1 | 7.04% (inactive) | –
30 | CCN(C(=O)COC(=O)c1c(NC(C)=O)sc(C)c1C)C1CCS(=O)(=O)C1 (configuration not stated) | -13.5% (inactive) | –
31 | COCCNC(=O)/C(C#N)=C/c1cccc(OCc2ccccc2)c1 | -8.15% (inactive) | –
32 | CC1=NCCN1S(=O)(=O)c1cccc([N+](=O)[O-])c1 | 8.77% (inactive) | –
33 | Cc1[nH]c2ccccc2c1SCC(=O)Nc1nccs1 | 16.2% (inactive) | –
34 | O=C(N/N=C/c1ccc(Cl)cc1)c1nc2ccc([N+](=O)[O-])cc2c(=O)[nH]1 | -8.44% (inactive) | –
35 | CCc1ccc2c(c1)C1(NN=C(c3ccccc3)S1)C(=O)N2 (configuration not stated) | – | 28.2 µM (active)
36 | COc1cc(/C=C/CO)cc(OC)c1O[C@@H]1O[C@H](CO)[C@@H](O)[C@H](O)[C@H]1O | 7.97% (inactive) | –
37 | CN1CCN(CCC(=O)N/N=C/C=C2\N(C)c3ccccc3C2(C)C)CC1 | 3.13% (inactive) | –
38 | O=c1[nH]oc(O)c1-c1ncc(C(F)(F)F)cc1Cl | 9.67% (inactive) | –

Row | SMILES | activity, negative = inhibition | Potency
39 | CCOC(=O)c1sc(NC(=O)CSc2ncccn2)c(C#N)c1C | – | 28.2 µM (active)
40 | O=C(CC1NCCNC1=O)Nc1ccc(Oc2ccccc2)cc1 (configuration not stated) | – | 20 µM (active)
41 | COc1ccc(S(=O)(=O)N2CCCCCC2)cc1C(=O)OCC(=O)Nc1cc(C)on1 | 31.2% (inactive) | –
42 | CN1CCN(C(=O)CCc2nc(-c3ccc(Cl)cc3)no2)CC1 | 11.6% (inactive) | –
43 | O=C(c1ccco1)N1CCN(C(=O)c2ccc(COc3ccc(F)cc3)o2)CC1 | – | 28.2 µM (active)
44 | CC(=O)N1CC(C)c2scc(C)[n+]2-c2ccccc21 (configuration not stated) | 15.2% (inactive) | –
45 | CCOc1ccc(NC(=O)CC2C(=O)N(c3ccccc3)C(=O)N2CCOC)cc1 (configuration not stated) | – | 15.8 µM (active)
46 | CN(CCc1cnn(C)c1)Cc1cn(C)nc1-c1ccccc1F | 2.47% (inactive) | –
47 | Cc1cccnc1NC(=O)CSc1nnc(COc2ccc(C(C)C)cc2)n1C | 9.2% (inactive) | –
48 | CCOC(=O)c1c(NC(C)=O)sc2c(O)c(Br)ccc12 | -12.2% (inactive) | –
49 | COc1ccc(-n2c(SCC(=O)OC(C)C)nnc2-c2ccccn2)cc1 | 2.12% (inactive) | –
50 | CCC(C(=O)Nc1ccc2c(c1)OCCO2)c1ccccc1 (configuration not stated) | -4.94% (inactive) | –
51 | COc1ccccc1NC(=O)C1=C(C)NC(=O)NC1c1ccc(C)s1 (configuration not stated) | 0.535% (inactive) | –
52 | O=C(COC(=O)c1ccc(F)cc1)Nc1nc2ccc([N+](=O)[O-])cc2s1 | 8.53% (inactive) | –
53 | COc1ccc(CCNC(=O)CN(c2ccccc2)S(C)(=O)=O)cc1 | 2.48% (inactive) | –
54 | CCOC(=O)c1c(NC(=O)C2(C)Cc3ccccc3C(=O)O2)sc2c1CCCC2 (configuration not stated) | 23.1% (inactive) | –
55 | CC(=O)Nc1ccc(NC(=O)COc2ccc(S(=O)(=O)NC(C)c3ccccc3)cc2)cc1 (configuration not stated) | 7.35% (inactive) | –
56 | NC(N)=N/N=C/c1ccc(Cl)c([N+](=O)[O-])c1 | 4.87% (inactive) | –
57 | COc1ccc(SCc2noc(C(=O)NCC3CCCO3)c2C(=O)O)cc1 (configuration not stated) | 1.65% (inactive) | –
